Assay outcomes: PubChem BioAssay, National Center for Advancing Translational Sciences (NCATS)
Compounds with a hit are over-represented: about 6.1% of the library has one in this group of screens.
D1 potentiator = human D1 dopamine receptor positive modulation; P21728; HEK293 TREx D1 cells, calcium flux, dopamine EC20 potentiation; potentiation, % at 10 µM; 0.036% of 360,000 active; in the data active means potentiation above about 30%
D1 agonist = activates the human D1 dopamine receptor; HEK293 T-REx D1 cells, calcium flux, agonist mode; activation, % at 2 µM; 1% of 360,000 active; AID 504660; in the data active means activation above about 30%
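Tetracycline-induced HEK293 TREx D1 cells, force-coupled to calcium signalling, were dye-loaded with a no-wash calcium kit. Compound was pin-added after a 10 s baseline. Fluorescence was read kinetically at 1 cycle/s for 180 s, with calcium rises flagged as agonism.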
D3 antag = antagonists of human D3 dopamine receptor. 2.5% of 360,000 active. AID 652054. P35462. max response, negative = inhibition, %. D3R cells, DiscoveRx beta-arrestin luminescence, antagonist mode; hits give low values; in the data active means max response below about -50%; inconclusive means no clear call, values can overlap the other calls
Target sequence (P35462 whole entry, looked up): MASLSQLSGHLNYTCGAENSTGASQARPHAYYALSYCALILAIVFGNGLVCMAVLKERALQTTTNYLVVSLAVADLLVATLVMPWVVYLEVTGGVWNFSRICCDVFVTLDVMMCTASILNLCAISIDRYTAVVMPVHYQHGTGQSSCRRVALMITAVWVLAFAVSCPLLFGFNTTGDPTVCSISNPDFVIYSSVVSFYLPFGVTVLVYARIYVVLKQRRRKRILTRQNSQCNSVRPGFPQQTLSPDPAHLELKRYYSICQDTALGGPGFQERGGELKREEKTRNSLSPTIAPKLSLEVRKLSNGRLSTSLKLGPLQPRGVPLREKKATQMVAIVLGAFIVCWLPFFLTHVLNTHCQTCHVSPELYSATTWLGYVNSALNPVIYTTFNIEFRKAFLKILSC
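Cells expressing the human receptor were seeded at 1500 cells/well, incubated overnight at 37 degrees C in 5% CO2, then exposed to library compounds with dopamine controls for 90 minutes at 37 degrees C before luminescent detection.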
D1 antagonist = blocks dopamine activation of the human D1 receptor; HEK293 TREx D1 cells, calcium flux, dopamine EC80; hits give low values; activity change, negative = inhibition, % at 10 µM; 3.2% of 360,000 active; in the data active means activity change below about -30%
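Calcium flux readout: force-coupled, inducible Hek293 Trex D1 line, cells induced overnight at 30 C with tetracycline, dye-loaded 30–90 min at RT. Antagonism scored against EC80 dopamine challenge given 180 s after compound.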
D3 ag = D3 dopamine receptor (human) agonism | 0.58% of 410,000 active | D3R DiscoveRx beta-arrestin cells, luminescence, 90 min | max activation, % | AID 652048 | P35462; in the data active means max activation above about 30%
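Cells at 1500/well, incubated overnight, then treated with pinned compounds (dopamine as control) for 90 min at 37 degrees C. DiscoveRx reagent added for 30 - 60 minutes at room temperature; luminescence read.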
Of the large screens only hits and unclear results are named; the others gave an inactive call; ! = not active in a repeat.

COc1ccccc1N1CCN(C(=O)c2cnc(N3CCOCC3)c3ccccc23)CC1	none (no result: D3 antag)
O=C(Nc1ccc(Br)cc1F)c1nc[nH]c1C(=O)N1CCc2ccccc2C1	none (no result: D1 potentiator, D1 agonist, D1 antagonist)
COc1cc(OC)c(N(C)S(=O)(=O)c2cccc(C(=O)OCC(=O)c3c[nH]c4ccccc34)c2)cc1Cl	D3 ag 33
O=c1[nH]c2cccnc2n1Cc1ccco1	D1 antagonist -43
CCc1ccc(C(=O)C(C)OC(=O)CNS(=O)(=O)c2ccc(C)cc2)cc1 (centres undefined)	D1 agonist 32.0
CC(=O)Nc1ccc(C(=O)CSc2cc(C)c3cccc(C)c3n2)cc1	D3 ag 41
O=C(NCc1ccccc1)C(c1ccc(F)cc1)N1CCN(c2ccccc2F)CC1 (centres undefined)	none (no result: D1 potentiator, D1 agonist, D1 antagonist)
COc1cccc(Nc2ncnc3ccccc23)c1	none (no result: D1 antagonist)
CC(C)(C)CC(=O)OCC(=O)[C@@]12OC(C)(C)O[C@@H]1C[C@H]1[C@@H]3CCC4=CC(=O)C=C[C@]4(C)[C@@]3(F)[C@@H](O)C[C@@]12C	none (no result: D1 potentiator, D1 agonist, D3 antag, D1 antagonist)
Oc1cc2c(cc1O)C(c1ccccc1)CNCC2 (centres undefined)	none (no result: D1 potentiator, D1 agonist, D1 antagonist)
COc1ccccc1OCCCCN1CCCCC1	D3 antag inconclusive
COc1ccccc1N1CCN(CCCNC(=O)Cn2ncc3c([nH]c4ccccc43)c2=O)CC1	D3 antag -108
CC1CCC(=O)N(CCOc2ccccc2)CC1 (centres undefined)	none
O=C(O)c1ccc(S(=O)(=O)c2ccc3c(c2)C(=O)N(NC(=O)c2ccc(O)cc2)C3=O)cc1	none
Cc1ccc(-c2nnc(NC(=O)c3ccco3)s2)cc1	none
COc1cc(C(C)=O)ccc1OCCN1CCC(Cc2ccccc2)CC1	D3 antag -77 (no result: D1 antagonist)
CCCOc1ccccc1C(=O)Nc1ccc(S(=O)(=O)N2CCN(C)CC2)cc1	D1 antagonist -49.4
CC(C)n1cc(/C=C2/NC(=O)N(c3cccc(Cl)c3)C2=O)c2ccccc21	D1 antagonist -53.1
CCCc1nc(C)cc(N2CCN(c3ccccc3)CC2)n1	none
COc1cccc(CNC(=O)C(NS(=O)(=O)c2cccs2)C(C)C)c1 (centres undefined)	none (no result: D3 antag)
NCCc1cnc[nH]1	D1 agonist 53!
CCN(CC)C(=O)[C@H]1C[C@H](CC(=O)NCCC2=CCCCC2)C(=O)N2CCc3c([nH]c4cc(CCC(=O)N(C)C)ccc34)[C@]12C	none (no result: D1 potentiator, D1 agonist, D1 antagonist)
CCOc1ccc(Br)cc1/C=N/O	none
Cc1cc(Br)ccc1OCCCCNC(C)(C)C	D3 antag -66
CCOc1ccc(OCC)c(NC(=O)C2CCN(c3nnc(-n4cccc4)s3)CC2)c1	none (no result: D3 antag)
CCOC(=O)c1ccc(NC(=O)Cn2cc3c(n2)CCC(C)C3)cc1 (centres undefined)	D1 antagonist -30
CCC1(C)Cc2nc3[nH]c(=S)n(-c4ccc(C)cc4)c(=O)c3cc2CO1 (centres undefined)	none
N=C1C(c2nc3ccccc3[nH]2)=C(O)CN1c1ccc(F)cc1	D1 antagonist -30
O=C(CSCc1ccccc1)N1CCN(c2ccc(F)cc2)CC1	none
COc1ccc(-c2nc(CN3CCN(c4ccccc4OC)CC3)c(C)o2)cc1	D3 antag -71
O=C(Nc1ccccc1)c1cccc(S(=O)(=O)Nc2ccccn2)c1	none
O=C1C(=NO)CCc2ccccc21	none (no result: D1 potentiator, D1 agonist, D1 antagonist)
COc1ccc(C(NC(=O)CN2C(=O)NC3(CCc4ccccc43)C2=O)c2ccc(OC)cc2)cc1 (centres undefined)	none
CC(NC(=O)/C=C/c1cnc2ccccc2n1)C12CC3CC(CC(C3)C1)C2 (centres undefined)	none
CCOc1cc(Cl)c(S(=O)(=O)n2cc(C)nc2CC)cc1Cl	none (no result: D3 antag)
CC(C)(C)OC(=O)N1CCC[C@@H]1C(=O)NCc1ccccc1Cl	none (no result: D1 potentiator, D1 agonist, D1 antagonist)
OC(COc1ccc(Br)cc1)CN1CCC(Cc2ccccc2)CC1 (centres undefined)	D3 antag inconclusive, D1 antagonist -42.9
O=C(COc1ccc(Cl)cc1)NCc1nnc(SCC(=O)Nc2ccc(F)cc2F)o1	none
CCNC(=O)CCSc1nnc(-c2ccc(O)cc2)o1	none (no result: D3 antag)
O=C(O)CCCC(=O)Nc1ccc(Cl)cc1	D1 antagonist -54
COc1cccc(-c2nc(-c3ccccc3)c3ccc(Cl)cc3n2)c1	none (no result: D1 potentiator, D1 agonist, D1 antagonist)
COC(=O)c1c(NC(=O)c2c(OC)cccc2OC)sc2c1CCCC2	none (no result: D3 antag)
COc1ccc(C(=O)N2CCN(c3nc4c(C)c(Cl)ccc4s3)CC2)c(OC)c1	D3 ag 34.1 (no result: D3 antag, D1 antagonist)
CCOc1ccc(NC(=O)C2CCN(C(=O)NC3CCCCC3)CC2)cc1	D1 antagonist -35.5
Cn1cnnc1SCC(=O)c1ccc2c(c1)NC(=O)CO2	none
Clc1cccc(Cl)c1OCCCCN1CCCCC1	none
Cc1ccccc1NC(=O)CSc1nc(-c2cccs2)nc2cc(=O)[nH]n12	D1 antagonist -36.7 (no result: D3 antag)
COc1ccc(/C=N/Nc2nc(N3CCCC3)nc(N3CCCC3)n2)c(OC)c1OC	D1 antagonist -42
CN(C(=O)c1cccc(NC(=O)Cc2ccc(NC(=O)C3CCN(C(=O)C4CCCCC4)CC3)cc2)c1)C1CCCC1	none (no result: D1 potentiator, D1 agonist, D1 antagonist)
CN1CCN(CC(=O)Nc2cc(N(C)C)nc3ccccc23)CC1	D1 antagonist -31
CCOC(=O)c1ccccc1OC(=O)CS(=O)c1ccccc1[N+](=O)[O-] (centres undefined)	D1 antagonist -32
O=C(NC1CCN(Cc2ccccc2)CC1)c1cccc(S(=O)(=O)Nc2ccc(Br)cc2)c1	D3 antag -57
COc1ccc2c(c1)C=C(CN1CCC(CO)(CCc3ccccc3)CC1)CO2	D3 antag -87
CN(CC(=O)NCCN1CCN(c2ccccc2)CC1)S(=O)(=O)c1ccc2c(c1)CCC(=O)N2	D3 antag -64.0
O=C(NN=Cc1ccc(O)cc1)C(=O)NN=Cc1ccc(O)cc1	none (no result: D1 potentiator, D1 agonist, D1 antagonist)
OC(COc1ccccc1)CN1CCCCCC1 (centres undefined)	none
Cc1ccc(NC(=O)CSc2nnnn2C)cc1S(=O)(=O)N(C)C	none
O=C(Nc1ccc2cn[nH]c2c1)c1ccc(Cl)c(S(=O)(=O)N2CCOCC2)c1	none
CCOc1ccc(NC(=S)N(CCCN2CCCC2)Cc2cccn2Cc2ccc(Cl)cc2)cc1	D1 antagonist -48
CN(C)CCCN(C(=O)c1ccc(Br)s1)c1nc2ccc(F)cc2s1	none (no result: D3 antag)
CCCCOC(=O)c1ccc(Nc2nc3ccccc3c3nnc(C)n23)cc1	D1 antagonist -55 (no result: D3 antag)
O=C(NCCc1ccc(Cl)cc1)Nc1ccc(F)cc1	none
C=CCn1c(SCCCCCC)nc(O)cc1=O	none
CC(C)=CCC/C(C)=C/C=C/C(C)=C/C=C/C(C)=C/C=C/C=C(C)/C=C/C=C(C)/C=C/C=C(\C)CCC=C(C)C	none (no result: D1 potentiator, D1 agonist, D3 antag, D1 antagonist)
Cc1ccc(Cl)cc1N1CCN(CCCNC(=O)C2COc3ccccc3C2)CC1 (centres undefined)	D1 agonist 41, D1 antagonist -37 (no result: D3 antag)
